# The list shows a part of the results. The hit rate among all sequences tested is not known here.
# Target: furin, P09958
# Assay: furin cleavage Z-score vs untreated control; higher = more cleavage, active = 3.5 or more, inactive = 1 or less, 8 variable residues between constant flanks
# Procedure: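 Multiplexed peptide-cDNA fusion cleavage assay. 8-mer variable peptides flanked by constant Cys-Ala (N-term) and Ala-Gly-Asn-Ala-Ser-Ala-Ser-Ala (C-term) and conjugated to a cDNA oligonucleotide were bead-immobilised via the N-terminus. They were treated with purified furin at a 1:10 enzyme:substrate ratio in 50 mM HEPES pH 7.5, 1 mM CaCl2, 100 mM NaCl for 7.5, 15 or 30 min. Released cDNA was counted by next-generation sequencing, and log counts versus no-furin controls were lowess-adjusted and converted to robust Z-scores.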
# Chain of furin, P09958 (P09958 whole entry): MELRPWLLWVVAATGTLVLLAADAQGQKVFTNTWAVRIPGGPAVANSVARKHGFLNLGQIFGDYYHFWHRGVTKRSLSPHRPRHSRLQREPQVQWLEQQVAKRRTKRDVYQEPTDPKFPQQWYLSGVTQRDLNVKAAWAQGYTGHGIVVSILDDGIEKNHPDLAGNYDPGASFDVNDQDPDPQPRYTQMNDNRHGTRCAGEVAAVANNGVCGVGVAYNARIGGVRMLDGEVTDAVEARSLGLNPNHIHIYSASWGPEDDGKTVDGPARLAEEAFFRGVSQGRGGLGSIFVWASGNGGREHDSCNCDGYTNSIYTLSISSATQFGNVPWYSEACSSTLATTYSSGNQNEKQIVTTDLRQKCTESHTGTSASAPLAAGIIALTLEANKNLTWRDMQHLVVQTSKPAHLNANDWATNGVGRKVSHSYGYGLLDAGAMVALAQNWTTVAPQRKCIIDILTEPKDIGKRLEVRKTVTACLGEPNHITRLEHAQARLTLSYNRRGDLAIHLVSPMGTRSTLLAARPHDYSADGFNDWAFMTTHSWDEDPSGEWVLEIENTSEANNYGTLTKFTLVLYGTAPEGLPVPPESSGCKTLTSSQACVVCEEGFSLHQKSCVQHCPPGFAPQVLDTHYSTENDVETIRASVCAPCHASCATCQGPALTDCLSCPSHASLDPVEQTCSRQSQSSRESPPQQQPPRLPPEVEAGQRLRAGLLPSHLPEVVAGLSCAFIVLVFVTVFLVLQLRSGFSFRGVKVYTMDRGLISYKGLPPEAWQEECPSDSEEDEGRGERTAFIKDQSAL
Sequence,furin cleavage Z-score (7.5 min),furin cleavage Z-score (15 min),furin cleavage Z-score (30 min)
CAMEECSQYLAGNASASA [HC1749],0.871 (inactive),2.54,0.195 (inactive)
CAPVVVGTTDAGNASASA [HC417],-0.513 (inactive),0.318 (inactive),-0.373 (inactive)
CAEVVTSVWVAGNASASA [HC2210],-1.35 (inactive),-0.635 (inactive),0.276 (inactive)
CARPRRDSAGAGNASASA [FS-2500],0.906 (inactive),-0.366 (inactive),0.714 (inactive)
CARPRRLLQAAGNASASA [FS-2165],-1.03 (inactive),-0.941 (inactive),-0.713 (inactive)
CARPRRDCVAAGNASASA [FS-2440],5.46 (active),5.89 (active),6.25 (active)
CARPRRDAAEAGNASASA [FS-2741],8.33 (active),11 (active),8.31 (active)
CARPRRDAEPAGNASASA [FS-1762],10.8 (active),12.9 (active),9.93 (active)
CATKPCSGSWAGNASASA [HC1854],-0.725 (inactive),-0.656 (inactive),-1.12 (inactive)
CAEVTTPCSGAGNASASA [HC1970],0.193 (inactive),-0.206 (inactive),-0.0766 (inactive)
CARRRRGAPEAGNASASA [FS-2297],6.8 (active),6.5 (active),6.23 (active)
CARRRRVVPEAGNASASA [FS-2082],1.92,5.11 (active),6.08 (active)
CARRRRGALRAGNASASA [FS-2787],3.24,5.07 (active),6.59 (active)
CARARREALRAGNASASA [FS-2326],7.37 (active),9.91 (active),7.3 (active)
CAVDVVCCSMAGNASASA [HC2110],-1.67 (inactive),-0.512 (inactive),-0.588 (inactive)
CAWRNRKKKTAGNASASA [FS-575],-0.592 (inactive),-0.739 (inactive),-1.25 (inactive)

Sequence,furin cleavage Z-score (7.5 min),furin cleavage Z-score (15 min),furin cleavage Z-score (30 min)
CAGLVPRGSGAGNASASA [TR8],-1.24 (inactive),-1.44 (inactive),-1.84 (inactive)
CAMEECSFHLAGNASASA [HC1727],2.23,-1.03 (inactive),1.18
CASYSWTGALAGNASASA [HC1372],-0.915 (inactive),-0.282 (inactive),0.0526 (inactive)
CASGENLPYLAGNASASA [HC950],-0.962 (inactive),0.134 (inactive),-0.522 (inactive)
CAVGGVYLLPAGNASASA [HC176],1.19,0.0945 (inactive),0.538 (inactive)
CARKFRSGLIAGNASASA [FS-2152],-0.364 (inactive),0.099 (inactive),-0.282 (inactive)
CAINALSNSLAGNASASA [HC1382],-0.629 (inactive),-0.0116 (inactive),0.458 (inactive)
CARKRRANSLAGNASASA [FS-3194],6.54 (active),9.21 (active),5.81 (active)
CARKRRAVLTAGNASASA [FS-2971],8.83 (active),12.7 (active),10.3 (active)
CAKKRTVVLTAGNASASA [HC1325],-0.725 (inactive),-0.173 (inactive),0.000165 (inactive)
CASFRRAFLIAGNASASA [FS-2322],-1.89 (inactive),-0.15 (inactive),-1.34 (inactive)
CARPRRILNTAGNASASA [FS-2441],-2.76 (inactive),0.234 (inactive),0.846 (inactive)
CARKRRALLIAGNASASA [FS-3258],5.47 (active),5.56 (active),8.18 (active)
CARQQRDEETAGNASASA [FS-2401],-0.691 (inactive),-0.187 (inactive),-3.21 (inactive)
CARKRRNLETAGNASASA [FS-2700],7.71 (active),8.41 (active),8.69 (active)
CAEPDVAVLTAGNASASA [HC1243],0.073 (inactive),0.723 (inactive),-1.2 (inactive)
